ATXN2 expr inh: Primary qHTS for Inhibitors of ATXN expression; Potency, µM (highest dose often 57 µM), for the others: at the top dose activity change, negative = inhibition, actives largely listed as inhibitors; actives 0.72% (n = 360,000); HEK-293 ATXN2-luciferase reporter, luminescence, 24 h; further: on the % scale 0 is the no-effect control and ±100 the full control effect; nearly all actives have a fitted effect of over 55% in size
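ATXN2-luciferase reporter cells (luciferase flanked by upstream and downstream ATXN2 gene portions) were treated 24 h at 37 °C with compounds at up to 57 uM. SteadyGlo luminescence gave expression; GF-AFC fluorescence gave viability.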
S2 tox: Viability Counterscreen for Primary qHTS for Inhibitors of ATXN expression. actives 0.49% (n = 400,000). S2 cells (HEK-293 line with an ATXN2-luciferase reporter) viability, CellTiter-Fluor protease fluorescence, 24 h. AID 651635, 2014. Potency, µM (titrated, usually from 56.7 µM), most hits filed as cytotoxic; further: nearly all actives have a fitted effect of over 40% in size
Gal4-VP16 FLuc: VP16 counterscreen qHTS for inhibitors of ROR gamma transcriptional activity; Drosophila S2 Gal4-VP16 UAS-luciferase, luminescence, 20 h; Potency, µM (doses to about 53.6 µM), for inactives: top-dose activity, negative = inhibition, actives largely listed as inhibitors; actives 3.5% (n = 310,000); AID 2546, 2010;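 further: Gal4-VP16 expression switched on by copper sulfate through the metallothionein promoter; on the % scale 0 is the no-effect control and ±100 the full control effect; nearly all actives have a fitted effect of over 50% in size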
HepG2 tox: qHTS for Inhibitors of TGF-b: Cytotox Counterscreen | Potency, µM (highest dose often 46.1 µM), inactives show at the top dose activity change, negative = cytotoxicity, usual class: cytotoxic | actives 0.76% (n = 410,000) | HepG2 CAGA-GFP viability, ATP luminescence, 18 h
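HepG2 CAGA-GFP cells (1000/well, DMEM with 1% FBS) received compound, then TGF-beta at 500 pg/mL final, and were incubated 18 hours at 37 degrees C. Viability was read by CellTiter-Glo luminescence. Media-only wells were set as complete cell-killing and DMSO as no toxicity.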
RORg inh: qHTS for inhibitors of ROR gamma transcriptional activity. Potency, µM (titrated, usually from 53.6 µM), inactives show top-dose activity change, negative = inhibition, usual class: inhibitors. actives 5.4% (n = 310,000). Drosophila S2 Gal4-RORgamma UAS-luciferase reporter, 20 h. Nuclear receptor ROR-gamma (Mus musculus), P51450; further: on the % scale 0 is the no-effect control and ±100 the full control effect; nearly all actives have a fitted effect of over 60% in size
Target sequence (P51450 whole entry, looked up, the tested form may be a part): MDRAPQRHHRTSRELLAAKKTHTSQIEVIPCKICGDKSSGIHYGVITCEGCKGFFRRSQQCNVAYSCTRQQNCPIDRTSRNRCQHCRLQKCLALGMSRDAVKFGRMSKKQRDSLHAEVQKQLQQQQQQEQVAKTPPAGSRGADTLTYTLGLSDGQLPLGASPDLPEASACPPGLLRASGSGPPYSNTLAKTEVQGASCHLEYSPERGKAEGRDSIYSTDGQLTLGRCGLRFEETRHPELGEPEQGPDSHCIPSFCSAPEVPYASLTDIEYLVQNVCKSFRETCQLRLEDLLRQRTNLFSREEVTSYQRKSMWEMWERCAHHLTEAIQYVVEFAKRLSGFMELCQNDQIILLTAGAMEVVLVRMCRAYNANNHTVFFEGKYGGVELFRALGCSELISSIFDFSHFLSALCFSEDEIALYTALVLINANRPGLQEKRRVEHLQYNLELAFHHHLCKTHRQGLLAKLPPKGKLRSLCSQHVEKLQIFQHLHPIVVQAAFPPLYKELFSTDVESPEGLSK
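Stable Schneider cell line, Gal4 DNA-binding domain fused to ROR gamma, UAS-luciferase. Cmpd 1 hr RT → CuSO4 700 uM final → 20 hr RT → luciferase reagent 10 min → luminescence.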
TGFb inhibitor: qHTS for Inhibitors of TGF-b | HepG2 CAGA-GFP TGF-b/SMAD3 reporter, GFP fluorescence, 18 h; TGF-beta stimulated, 500 pg/mL final | Potency, µM (series often up to 46.1 µM), for inactives: top-dose activity, negative = inhibition, most hits filed as inhibitors | actives 1.2% (n = 410,000) | AID 588855, 2011; further: on the % scale 0 is the no-effect control and ±100 the full control effect; nearly all actives have a fitted effect of over 65% in size
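Inhibition was scored as loss of TGF-beta-induced (500 pg/mL final, 18 hours, 37 degrees C) GFP in HEPG2 cells carrying a CAGA-GFP reporter, in DMEM with 1% FBS. Well GFP was summed per cell; Activity was normalised to unstimulated and stimulated DMSO wells, then concentration-response fitting.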
* hit, by the source's call; i = inactive; ? = inconclusive; nt = no result shown; [ ] = remark or other dose. In the library only some 6.3% were active in any assay of this set; here they are far more common. The call rests on the fitted dose curve; in most records, active means well fitted curve in the direction sought with a large enough effect; inconclusive means small, poorly fitted or top-dose-only effect, or another doubt; inactive means no such curve, though single readings can be large; an effect the other way counts as inactive or inconclusive. Potency means the concentration at half of the fitted maximal effect.

SMILES	ATXN2 expr inh	S2 tox	Gal4-VP16 FLuc	HepG2 tox	RORg inh	TGFb inhibitor
COc1cc2nc(-c3ccc(N4CCN(C)CC4)cc3)nc(NCCN3CCOCC3)c2cc1OC	0.385µM*	nt	nt	nt	nt	nt
CC(=O)Nc1cc2c(cc1Cl)-c1ccccc1C2	27.5%	i	nt	8.0%	nt	-2.5%
Cc1ccccc1NC(=O)CCCSc1nc2ccccc2s1	16.4%	i	2.51µM*	-26.1%	12.6µM*	-5.7%
O=C(NC(=S)NCCc1ccccc1)c1ccccc1F	51.6%	i	?	-12.3%	17.8µM*	6.4%
Cc1ccccc1/C=N/n1c(-c2cc(-c3ccccc3)n[nH]2)n[nH]c1=S	0.3%	i	?	-25.7%	?	-26.9%
O=C(c1ccccc1)N(Cc1ccc(F)cc1)Cc1nc2ccccc2c(=O)[nH]1	6.5%	i	?	-42.9%	3.55µM*	?
CN(C)/[N+]([O-])=N/Oc1cc(F)c([N+](=O)[O-])cc1[N+](=O)[O-]	nt	nt	nt	-11.3%	nt	-10.2%
CCOc1ccccc1NC(=S)NCc1ccco1	-4.4%	i	?	-53.2%	10µM*	-1.7%
O=C(O)c1ccccc1C(=O)Nc1ccc(Oc2cccc3ccccc23)cc1	1.58µM*	i	-8.5%	-30.8%	2.5%	-1.9%
CCN(CC)c1ccc(-c2n[nH]c(=S)n2-c2ccccc2)cc1	-33.4%	i	-16.7%	-21.5%	1.58µM*	-14.9%
COc1ccc(C(=O)c2oc3ccccc3c2N)cc1	143.8%	i	10µM*	-38.2%	1.5%	-4.4%
Cc1ccnc(NC(=O)Cc2ccc(-c3ccccc3)cc2)c1	?	i	?	-22.3%	11.2µM*	?
CNc1c(Br)cc(/C=C2\C=Cc3ccccc32)cc1Br	nt	nt	nt	-57.3%	nt	?
O=C(Nc1nc2ccc(F)cc2s1)c1ccccn1	?	?	1.58µM*	-34.9%	0.708µM*	?
Cc1ccc2cccc(OCc3ccc(F)cc3)c2n1	nt	i	?	-5.3%	?	-16.1%
CCCN(CCC)S(=O)(=O)c1ccc(C(=O)Nc2nnc(-c3cccc(OC)c3)o2)cc1	?	?	0.631µM*	-9.1%	0.398µM*	-20.1%
COc1ccc(NC(=O)C2(C)Cc3c(-c4ccc(N(C)C)cc4)ccnc3O2)cc1OC (centres undefined)	-9.8%	i	nt	-21.1%	nt	7.0%
N#Cc1ccc(C(=O)NCC(c2ccco2)N2CCCCC2)cc1 (centres undefined)	3.6%	i	17.7%	2.8%	-0.5%	-5.6%
NC(=S)Nc1ncc(C(F)(F)F)cc1Cl	2.9%	i	?	-28.9%	7.08µM*	-9.9%
Cc1nc2[nH]c(=O)n(O)c(=O)c2s1	9.5%	i	nt	18.7%	nt	-11.9%
CCOCCn1ccc2c(OCC(=O)Nc3cc(C(F)(F)F)ccc3Cl)cccc2c1=O	-10.6%	i	nt	6.7%	nt	-7.2%
CCc1ccc(CNC(=O)C2CCCN(c3nnc(C)c4c(C)n(-c5ccccc5)nc34)C2)cc1 (centres undefined)	?	20µM*	?	-51.4%	?	?
Cc1cccc(Nc2ncccc2C(=O)NCc2cccs2)c1C	-15.8%	i	10.8%	-25.7%	-7.8%	-10.0%
O=C(COc1ccc(Br)cc1)NCc1cn2ccccc2n1	-12.2%	i	20.5%	8.9%	8.3%	7.8%
Cc1ccc(NC(=O)CN2C(=O)CC(c3ccco3)Sc3ccccc32)cc1Cl (centres undefined)	-15.3%	?	nt	-1.5%	nt	19.1%
SMILES	ATXN2 expr inh	S2 tox	Gal4-VP16 FLuc	HepG2 tox	RORg inh	TGFb inhibitor
COc1cc(CNCCCSc2nnnn2C)cc(Br)c1OC	nt	nt	nt	-3.9%	nt	10.3%
CCCc1nc2ccccc2c(=O)n1/N=C/c1ccc(O)cc1O	-11.6%	i	20µM*	-2.2%	?	-2.5%
O=C(NNC(=O)c1ccc(CNS(=O)(=O)c2ccc(F)c(Cl)c2)cc1)c1ccccc1	-0.6%	nt	nt	nt	nt	nt
CC(C)(C)C(=O)Nc1ncc(C(F)(F)F)cc1Cl	-31.9%	?	20.1%	-22.2%	30.6%	8.5%
O=C(O)c1ccc(/C=N/Nc2ncc(C(F)(F)F)cc2Cl)cc1	19.3%	i	13.1%	-3.6%	10µM*	3.6%
Cc1cccc(NC(=O)c2nc[nH]c2C(=O)NCC(=O)OC(C)(C)C)c1	-20.2%	i	?	-30.1%	?	?
Cc1cccc(N2CCN(C3CCCCC3NS(=O)(=O)c3ccccc3)CC2C)c1 (centres undefined)	nt	i	-4.5%	-14.5%	0.8%	-18.6%
COc1ccc(-c2nc3scc(CCNS(=O)(=O)c4ccc(F)cc4C)n3n2)cc1	nt	nt	nt	-22.5%	nt	0.0%
C[C@@H]1CN([C@@H](C)CO)C(=O)CCCn2nncc2CO[C@H]1CN(C)C(=O)Nc1ccc(-c2cccs2)cc1	-13.8%	?	nt	-22.7%	nt	-1.7%
CN(C)c1ccc(/C=C/c2sc3ccccc3[n+]2Cc2ccccc2)cc1	nt	nt	nt	-51.3%	nt	?
COC(=O)C1CCN(Cc2ccc3c(c2)CN(C(=O)C2CCCN(c4ccccn4)C2)CCO3)CC1 (centres undefined)	nt	i	nt	nt	nt	nt
Cc1nc2ccccc2c(=O)n1/N=C/c1c(O)ccc2ccccc12	0.0%	i	?	-25.4%	12.6µM*	-0.5%
CC1(C)OC(=O)C2(Cc3c(F)cccc3N3CCCC32)C(=O)O1 (centres undefined)	nt	nt	nt	-0.6%	nt	-2.8%
O=c1c2ccc(Cl)cc2nc(-c2ccc([N+](=O)[O-])cc2)n1O	?	i	17.8µM*	-23.4%	8.91µM*	-9.1%
COc1ccc(Nc2nc(N)c(C(=O)c3ccc(F)cc3)s2)cc1	nt	?	3.9%	-5.5%	-1.5%	-21.5%
CCN1CCCc2cc(CN(CCN3CCOCC3)C(=S)Nc3ccccc3OC)ccc21	nt	?	-13.9%	62.4%	10µM*	58.6%
O=C(Nc1ccccc1N1CCOCC1)c1ccc([N+](=O)[O-])s1	?	?	nt	-90.3%	nt	11.2µM*
COc1c(C)cccc1C(=O)Nc1ccc(N2CCN(C(=O)c3ccccc3C)CC2)cc1	20µM*	?	?	-10.4%	?	?
CC(=O)c1ccc(S(=O)(=O)N2CCN(c3nc(-c4ccccc4)nc4ccccc34)CC2)cc1	nt	nt	nt	-1.0%	nt	-2.0%
